# Measurements reported in PubChem BioAssay (NCATS).
# Records with an inconclusive call do not appear. A call without a number means that no potency is given here. A number with no mark means an inactive call. Activity calls are given as the source filed them. Calls follow the shape of the dose curve; as a rule, active = well fitted inhibition curve with a large enough effect; inconclusive = small, poorly fitted or top-dose-only effect; inactive = flat fitted curve, though single readings scatter.
# Assays:
# [1] = system: NIH3T3; assay: Cytotoxic Profiling of Annotated Libraries Using Quantitative High-Throughput Screening (AID 1296008); conditions: Five cell lines viability, CellTiter-Glo ATP luminescence, 48-72 h; max response: stronger effect = lower value
# Procedure, shortened: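 Cells exposed to compounds for 48 or 72 hr at 37 degrees Celsius. Viability read as ATP-coupled luminescence with CellTiter-Glo after 10 min at room temperature.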
# [2] = system: MCC-13; assay: qHTS assay to identify novel small-molecules to repurpose for Merkel cell carcinoma treatment (AID 1296009); conditions: MCC and control cell lines, CellTiter-Glo viability, 72 h; series mostly up to 46 µM
# Procedure, shortened: (§1)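 Cells were treated for 72 hr at 37 degree celsius with compounds in 8- or 11-point dose response. Viability was read by CellTiter-Glo luminescence, normalized to no-cell (cytotoxicity) and DMSO controls.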
# [3] = system: MCC-26; assay: as above; conditions: MCC and control cell lines, CellTiter-Glo viability, 72 h; series mostly up to 46 µM
# Procedure, shortened: as §1
# [4] = system: MKL-1; assay: as above; conditions: MCC and control cell lines, CellTiter-Glo viability, 72 h; series mostly up to 46 µM
# Procedure, shortened: as §1
# [5] = system: MKL-2; assay: as above; conditions: MCC and control cell lines, CellTiter-Glo viability, 72 h; series mostly up to 46 µM
# Procedure, shortened: as §1
# [6] = system: CRL-7250; assay: as above; conditions: MCC and control cell lines, CellTiter-Glo viability, 72 h; at 44.8 µM (top of the series) unless noted
# Procedure, shortened: as §1
# [7] = system: PC49; assay: qHTS profiling for inhibitors of Plasmodium falciparum proliferation (AID 504749); conditions: P. falciparum in erythrocytes, SYBR Green DNA, 72 h; series mostly up to 28.7 µM
# Procedure, shortened: (§2)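 P. falciparum-infected erythrocytes (0.3% parasitemia, 2.5% hematocrit) incubated with compound 72 h at 37 C, 5% CO2. Parasite DNA detected by SYBR Green after lysis, overnight at room temperature; normalised to 0.29 uM artemisinin and DMSO.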
# [8] = system: SC27B; assay: as above; conditions: P. falciparum in erythrocytes, SYBR Green DNA, 72 h; series mostly up to 28.7 µM
# Procedure, shortened: as §2
# [9] = system: TAB109; assay: as above; conditions: P. falciparum in erythrocytes, SYBR Green DNA, 72 h; series mostly up to 28.7 µM
# Procedure, shortened: as §2
# [10] = system: TAB113; assay: as above; conditions: P. falciparum in erythrocytes, SYBR Green DNA, 72 h; series mostly up to 28.7 µM
# Procedure, shortened: as §2
# [11] = system: TAB165; assay: as above; conditions: P. falciparum in erythrocytes, SYBR Green DNA, 72 h; series mostly up to 28.7 µM
# Procedure, shortened: as §2
# [12] = system: W2; assay: as above; conditions: P. falciparum in erythrocytes, SYBR Green DNA, 72 h; series mostly up to 28.7 µM
# Procedure, shortened: as §2
# Also: nearly all actives have a fitted effect of over 60% in size.
# Potency is read from the fitted curve at half-maximal effect.
structure (smiles),measurement,setting,value
c1ccc(CCCN2CCN(CCOC(c3ccccc3)c3ccccc3)CC2)cc1,Potency,[1],16.6 µM (active)
same,Potency,[2],inactive
same,Potency,[3],inactive
same,Potency,[4],inactive
same,Potency,[5],20.9 µM (active)
O=S(c1cc(Cl)cc(Cl)c1O)c1cc(Cl)cc(Cl)c1O,outcome,[6],inactive
COc1cc2c(cc1OC)C(=O)CC2,outcome,[6],inactive
CC(=O)Nc1ccc(O)cc1,outcome,[6],inactive
COc1ccc2cc(CCC(C)=O)ccc2c1,outcome,[6],inactive
CCCn1c(=O)c2[nH]c(C34CC5CC3C[C@@H](C5)C4)nc2n(CCC)c1=O,outcome,[6],inactive
COc1ccc(-c2oc3cc(OC)ccc3c2C(=O)c2ccc(C#N)cc2)cc1,outcome,[6],inactive
CC(C)OC(=O)C1=CN(C(=O)c2ccc(F)c(F)c2)CC(C)(C)c2c1[nH]c1ccccc21,outcome,[6],inactive
CN1C2CCC1CC(OC(=O)c1cc(Cl)cc(Cl)c1)C2 (configuration not stated),Potency,[7],inactive
same,Potency,[8],inactive
same,Potency,[9],inactive
same,Potency,[10],inactive
same,Potency,[11],inactive
same,Potency,[12],10.7 µM (active)
CC(C)(C)C(=O)Oc1ccc2c(c1)nc(NC(=O)c1cccc([N+](=O)[O-])c1)n2CCCO,outcome,[6],inactive
CCOC(=O)C(=O)CCCCCCl,outcome,[6],inactive
CC(C)OC(=O)c1cc(C(=O)OC(C)C)cc([N+](=O)[O-])c1,outcome,[6],inactive [at 92 µM]
O=C(Nc1cccc(C2=NCCN2)c1)Nc1cccc(C2=NCCN2)c1,outcome,[6],inactive [at 17.4 µM]
CCCCC(CC)COC(=O)c1ccc(N(C)C)cc1 (configuration not stated),outcome,[6],inactive
CC1=NN(c2ccccc2)C(=O)C1,outcome,[6],inactive
Cc1c(C)c2c(c(C)c1OC(=O)c1cccnc1)CC[C@@](C)(CCC[C@H](C)CCC[C@H](C)CCCC(C)C)O2,outcome,[6],inactive
COc1ccc(C(c2ccc(OC)cc2)C(Cl)(Cl)Cl)cc1,Potency,[2],inactive
same,Potency,[3],inactive
Cc1cccc(Nc2nc(N[C@@H]3CCCC[C@H]3N)ncc2C(N)=O)c1,outcome,[6],inactive
O=C(O)[C@H](Cc1c[nH]c2ccccc12)N1C(=O)c2ccccc2C1=O,outcome,[6],inactive [at 92 µM]
CN1CCN(c2c(F)cc3c(=O)c(C(=O)O)cn4c3c2OCN4C)CC1,outcome,[6],inactive [at 17.4 µM]
C[C@@H]1CN(c2c(F)c(N)c3c(=O)c(C(=O)O)cn(C4CC4)c3c2F)C[C@H](C)N1,outcome,[6],inactive [at 17.4 µM]
O=[N+]([O-])c1cccc(S(=O)(=O)NCCNS(=O)(=O)c2cccc([N+](=O)[O-])c2)c1,outcome,[6],inactive
COc1ccc(CCN(C)CCCOc2ccc(S(=O)(=O)c3[nH]c4ccccc4c3C(C)C)cc2)cc1OC,outcome,[6],inactive
CCN(CC)CCNC(=O)c1ccc(NC(C)=O)cc1,outcome,[6],inactive
CC(C)(C)c1cc(C(C)(C)C)c(NC(=O)c2c[nH]c3ccccc3c2=O)cc1O,outcome,[6],inactive
COc1ccc2c(c1)c1c3n2CCN(C)C3=NCC1,outcome,[6],inactive
O=C(C=Cc1c(C(=O)O)[nH]c2cc(Cl)cc(Cl)c12)Nc1ccccc1,outcome,[6],inactive
CC(C)[C@H](CO)Nc1nc(Nc2ccc(C(=O)O)c(Cl)c2)c2ncn(C(C)C)c2n1,outcome,[6],inactive [at 17.4 µM]
Cc1cc2c(cc1C1(c3ccc(C(=O)O)cn3)CC1)C(C)(C)CCC2(C)C,outcome,[6],inactive
CN1[C@H]2CC(O)C[C@H]1[C@H]1O[C@H]12 (some centres not stated),Potency,[2],inactive
same,Potency,[3],inactive
same,Potency,[4],inactive
same,Potency,[5],inactive
Nc1ccc(S(=O)(=O)Nc2ccccc2)cc1,outcome,[6],inactive
C[C@H](NC(=O)Cc1cc(F)cc(F)c1)C(=O)N[C@@H]1C(=O)N(C)c2ccccc2-c2ccccc21,outcome,[6],inactive
CCOC(=O)[C@@H](N)CCC(=O)N[C@@H](CSCc1ccccc1)C(=O)N[C@@H](C(=O)OCC)c1ccccc1,outcome,[6],inactive
CS(=O)(=O)Oc1ccc2c(NC(N)=O)c(C(=O)c3ccc(Cl)cc3Cl)oc2c1,outcome,[6],inactive
O=C(C=Cc1ccc(/C=C/C(=O)Nc2ccc(C3=NCCN3)cc2)cc1)Nc1ccc(C2=NCCN2)cc1,outcome,[6],inactive
Cc1nnc(C(C)C)n1C1CC2CCC(C1)N2CC[C@H](NC(=O)C1CCC(F)(F)CC1)c1ccccc1 (some centres not stated),outcome,[6],inactive
CCOc1cc(C(=O)Nc2ccc(Cl)c(-c3nc4ccccc4[nH]3)c2)cc(OCC)c1OCC,outcome,[6],inactive
O=C(C1CC1)N1CC[C@@H](Cn2c(-c3ccc(-c4ccc5occc5c4)cc3)nc3cnccc32)C1,outcome,[6],inactive
C1=CC2C3C=CC(C3)C2C1 (configuration not stated),outcome,[6],inactive [at 92 µM]
C=CCN1CC[C@]23CCCCC2[C@H]1Cc1ccc(O)cc13 (some centres not stated),Potency,[7],inactive
same,Potency,[8],inactive
same,Potency,[9],inactive
same,Potency,[10],inactive
same,Potency,[11],inactive
